Source: PubChem BioAssay (NCI)
The panel holds about 83,000 compounds, 20% with a hit somewhere; the sample as a whole holds those more often.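 The endpoint reported here, percent growth, reads 100 for growth as untreated, 0 for no net growth and -100 for all cells dead.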 Calls of active or inactive are those of the source. How the source made its calls: active means growth percent below 10; inactive means the rest.

Experiments:
Test in all cases: NCI-60 one-dose screen, 48 h (100 = growth as untreated, 0 = no growth, -100 = all killed)
[1] = tested on: A549/ATCC NSCLC; conditions: 10 µM unless noted
[2] = tested on: DU-145 prostate; conditions: 10 µM unless noted
[3] = tested on: RXF 393 renal; conditions: 10 µM unless noted
[4] = tested on: SF-295 CNS; conditions: 10 µM unless noted
[5] = tested on: UACC-257 melanoma; conditions: 10 µM unless noted
[6] = tested on: HCT-15 colon; conditions: 10 µM
[7] = tested on: SNB-75 CNS; conditions: 10 µM unless noted
[8] = tested on: SK-MEL-5 melanoma; conditions: 10 µM unless noted
[9] = tested on: LOX IMVI melanoma; conditions: 10 µM unless noted
[10] = tested on: SK-MEL-2 melanoma; conditions: 10 µM unless noted
[11] = tested on: CAKI-1 renal; conditions: 10 µM unless noted
[12] = tested on: A498 renal; conditions: 10 µM unless noted
[13] = tested on: HL-60(TB) leukemia; conditions: 10 µM unless noted
[14] = tested on: MOLT-4 leukemia; conditions: 10 µM
[15] = tested on: OVCAR-8 ovarian; conditions: 10 µM unless noted
[16] = tested on: IGROV1 ovarian; conditions: 10 µM
[17] = tested on: HS 578T breast; conditions: 10 µM unless noted
[18] = tested on: SF-539 CNS; conditions: 10 µM unless noted
[19] = tested on: HT29 colon; conditions: 10 µM unless noted
[20] = tested on: ACHN renal; conditions: 10 µM unless noted

Measured: growth

Cc1cc(CCl)c(C)cc1CCl
active: [2] 1.11% | [11] 5.81%
inactive: [1] 55% | [3] 93.3% | [4] 25.7% | [5] 62.1% | [6] 75.2% | [7] 48.4% | [8] 70.1% | [9] 28% | [10] 70.1% | [12] 84.6% | [13] 15.3% | [14] 29.7% | [15] 61.7% | [16] 26.4% | [17] 81.7%

OC1(c2ccccc2F)c2ccccc2C2=NCCN21 (stereo unspecified)
inactive: [1] 114% | [2] 113% | [4] 91.8% | [18] 100% | [5] 111% | [6] 108% | [19] 105% | [7] 104% | [8] 94.6% | [9] 96.9% | [10] 94.6% | [20] 114% | [11] 64.4% | [12] 105% | [13] 83.8% | [14] 97.7% | [15] 104% | [16] 79.4% | [17] 110%
active: [3] -10.4%

Nc1ncnc2c1c(C(=O)NO)cn2C1OC(CO)C(O)C1O (stereo unspecified)
active: [2] -32.1% | [3] -26.9% | [4] -47.6% | [18] -32.4% | [5] -48% | [6] -9.1% | [19] 7.07% | [7] 4.46% | [8] -93% | [9] -5.18% | [10] -18.7% | [20] -15.4% | [11] -23.1% | [12] -30.1% | [13] -43% | [14] -32.9% | [15] -20.2% | [16] -71.1% | [17] -7.9%

Cc1cccc(N(C)c2cccc3c2C(=O)[Se]C3)c1C
inactive: [1] 15.8% | [2] 34.6% | [3] 44.7% | [4] 20.7% | [18] 56.4% | [5] 50.7% | [6] 31.6% | [8] 66% | [9] 38.2% | [10] 62.8% | [20] 54% | [11] 70.1% | [14] 67.9% | [15] 20.2% | [16] 28.2% | [17] 58.8%
active: [19] 9.4% | [13] -17.1%

COc1ccc(C(c2ccc(OC)cc2)C(Cl)(Cl)Cl)cc1
inactive: [1] 94.6% | [2] 107% | [3] 73.4% | [4] 102% | [18] 79.5% | [5] 78.8% | [6] 91.8% | [19] 78.3% | [8] 80.2% | [10] 77.4% | [20] 92.1% | [11] 68.4% | [12] 57.3% | [13] 72.5% | [14] 85.8% | [15] 86.7% | [16] 76.4%

COc1cc(N(CCCl)CCCl)ccc1C=Nc1ccccc1C(=O)O
inactive: [1] 92.6% | [2] 104% | [3] 102% | [4] 98% | [18] 102% | [5] 91% | [6] 97.7% | [19] 98.2% | [7] 85.8% | [8] 97.4% | [9] 101% | [10] 113% | [20] 97% | [11] 98.7% | [12] 66.3% | [13] 94.8% | [14] 97.2% | [15] 92.9% | [16] 84.1% | [17] 81.5%

COc1cc(C2(C#N)CCN(C)CC2)cc(OC)c1OC
inactive: [1] 88.8% | [2] 113% | [3] 114% | [4] 98.8% | [18] 111% | [5] 108% | [6] 97.2% | [19] 101% | [7] 84.9% | [8] 107% | [9] 93.8% | [10] 109% | [20] 98.5% | [11] 79.1% | [12] 88.4% | [13] 95% | [14] 83.3% | [15] 101% | [16] 109% | [17] 100%

CCOC(=O)/C=C(\C)Nc1ccc(N/C(C)=C/C(=O)OCC)c2c1Oc1ccccc1O2
active: [3] 0.357%
inactive: [1] 106% | [2] 110% | [4] 99.4% | [18] 105% | [5] 109% | [6] 100% | [19] 112% | [7] 103% | [8] 79.9% | [9] 94.4% | [10] 100% | [20] 104% | [11] 95.5% | [12] 102% | [13] 63.4% | [14] 75.5% | [15] 96.7% | [17] 87.3%

Nc1cccc2c1Oc1ccccc1O2
inactive: [1] 97% | [2] 120% | [3] 145% | [4] 119% | [18] 112% | [5] 102% | [6] 102% | [19] 119% | [7] 133% | [8] 86% | [9] 93.1% | [10] 98% | [20] 99.2% | [11] 88% | [12] 118% | [13] 107% | [14] 103% | [15] 104% | [17] 112%
active: [16] 2.63%

CCCCCCCCCCOc1ccc(C(=O)Oc2ccc(CSP3(=O)OCC4OC(n5ccc(=O)[nH]c5=O)C(F)C4OP(=O)(O)OCC4OC(n5cnc6c(N)ncnc65)C(F)C4O3)cc2)cc1 (stereo unspecified)
inactive: [1] 85.9% | [2] 106% | [3] 72.6% | [4] 105% | [18] 23.1% | [5] 21.3% | [6] 105% | [19] 79.3% | [7] 102% | [8] 111% | [9] 85.3% | [10] 76.3% | [14] 68.4% | [15] 104% | [16] 95.3% | [17] 111%
active: [12] 6.69% | [13] -12.8%

N#C[Se]CCN1C(=O)C2C(C1=O)[C@H]1C=C[C@@H]2S1 (stereo partly specified)
active: [1] -19.3% | [2] -33.3% | [3] -52.2% | [4] -34.8% | [18] -70.5% | [6] -4.75% | [19] 5.94% | [8] -52.8% | [9] -46% | [20] -2.15% | [11] -98.7% | [13] -48.1% | [14] 4.47% | [15] -19.3% | [16] -54.4% | [17] -10.3%
inactive: [5] 10.9% | [10] 23.4%

CCOc1cc(/C=N\Nc2nnc(C)n2N)c(C)cc1N(CCCl)CCCl
active: [4] -26.6% | [5] -5.96% | [8] -47.3% | [9] 1.98% | [12] -26% | [13] -48.9% | [14] -9.42%
inactive: [1] 14.5% | [2] 27.8% | [3] 29.7% | [18] 34.5% | [6] 25.5% | [19] 23.9% | [7] 24.1% | [10] 17.2% | [20] 21.6% | [11] 11.8% | [15] 19.5% | [16] 12.3% | [17] 14.6%

O=C(CCCN1CCC2(CC1)C(=O)NCN2c1ccc(F)cc1)c1ccc(F)cc1
inactive: [2] 122% | [3] 102% | [4] 180% | [18] 93.2% | [5] 104% | [6] 105% | [19] 111% | [7] 92.4% | [8] 104% | [9] 106% | [10] 84.9% | [20] 108% | [11] 121% | [12] 106% | [13] 100% | [14] 103% | [15] 97.8% | [16] 71.9% | [17] 133%

COc1ccc(C(=O)c2ccc([As]=O)cc2)cc1 (stereo unspecified)
active: [1] -71.8% | [3] -99.6% | [4] -97.9% | [18] -91.6% | [5] -95.7% | [6] -73% | [19] -68.9% | [7] -97% | [8] -99.5% | [9] -97.1% | [10] -94% | [20] -91.8% | [11] -98.7% | [12] -100% | [13] -47.4% | [14] -24.5% | [15] -84.2% | [16] -29.3% | [17] -1.54%

CN(C)P1(N(C)C)=NP(N(C)C)(N(C)C)=NP(N(C)C)(N(C)C)=N1
inactive: [1] 99.3% | [2] 110% | [3] 109% | [4] 101% | [18] 104% | [5] 93.6% | [6] 101% | [19] 104% | [7] 90.3% | [8] 107% | [9] 92.7% | [10] 98.2% | [20] 97.2% | [11] 79% | [12] 108% | [13] 100% | [14] 102% | [15] 96.1% | [16] 95.4% | [17] 114%

OC1(c2ccc(Cl)cc2Cl)c2ccccc2C2=NCCN21 (stereo unspecified)
inactive: [1] 103% | [2] 109% | [4] 95.3% | [18] 102% | [5] 86.2% | [6] 101% | [19] 92.2% | [7] 94.2% | [8] 83% | [9] 90.7% | [10] 98.2% | [20] 103% | [12] 94.4% | [13] 63.3% | [14] 78.9% | [15] 102% | [16] 78.9% | [17] 77.7%
active: [3] -13% | [11] -21.8%

O=c1[nH]c2cc(Cl)ccc2n1C1CCN(CCCC(c2ccc(F)cc2)c2ccc(F)cc2)CC1
active: [2] -0.502% | [4] -27.6% | [5] -81.4% | [6] -30.3% | [19] -36.9% | [8] -80.9% | [9] -91.9% | [12] -90.2% | [14] -28.3% | [15] -56.7% | [17] -80.6%
inactive: [3] 30.5% | [18] 15.5% | [7] 60.7% | [10] 16.8% | [20] 48.5% | [11] 30%
